For 5 compounds, composite z-score and z-score results are on record in PubChem BioAssay.

Experiment [1] is described as follows: compounds binding Alexa647 anti-His antibody – biochemical, small-molecule microarray, 635 nm fluorescence, artefact control for SMM control protein annotation, primary screen (AID 1128).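 Further: score merges feature fluorescence with signal-to-noise for each printed compound spot.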 As to conditions: higher = more signal.
The test system of experiment [2] is Human papillomavirus type 1a E7 protein (residues 1-88). The experiment is described as follows: HPV1a E7 small-molecule binders, primary screen, biochemical, small-molecule microarray, residues 1-88, 635 nm (AID 1129). To be noted: small-molecule microarray binding, fluorescence 635 nm; higher = more signal.
Experiment [3] has as its target Focal adhesion kinase 1 (Homo sapiens) (UniProt Q05397). The experiment is described as follows: PTK2 protein binding on printed compound slides – biochemical, small-molecule microarray, 635/667 nm fluorescence, BSA, DTT, primary screen (AID 1130).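 Further: composite of spot emission at 667 nm and signal to noise over triplicate slides.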 To be noted: 635 nm fluorescence, higher = more signal.
Experiment [4] concerns Fibrinogen (Alexa647-labelled). The experiment is described as follows: Alexa647-fibrinogen binding to printed small molecules – biochemical, small-molecule microarray, 635/667 nm fluorescence, artefact control for SMM control-protein annotation, profiling panel (AID 1131).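 Further: z-score merges 667 nm fluorescence with per-spot signal-to-noise over triplicate slides.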 As to conditions: fibrinogen-A647 binding fluorescence, higher = more signal.
The target in experiment [5] is Follistatin (Homo sapiens) (UniProt P19883). Put plainly: FST protein binding to printed compounds – biochemical, small-molecule microarray, 635/667 nm fluorescence, primary screen (AID 1132). To be noted: 635 nm fluorescence, higher = more signal.
The target of experiment [6] is Fibroblast growth factor 2 (Homo sapiens) (UniProt P09038). Put plainly: basic fibroblast growth factor binding to printed compounds – biochemical, small-molecule microarray, 635/667 nm fluorescence, primary screen (AID 1133). As to conditions: FGF2, fluorescence 635/667, higher = more signal.
A short description of experiment [7]: JC-1 mitochondrial potential readout, lung cancer cells – cell-based, A549, JC-1 fluorescence, basal, 24 h, 100 nL, profiling panel (AID 1138).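 Further: A549 lung adenocarcinoma cells under basal conditions with no added stimulus; test concentration not given here.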 To be noted: higher = more signal.
The subject of experiment [8] is Lefty1. Put plainly: Lefty1 protein binding to printed compounds – biochemical, small-molecule microarray, 635/667 nm fluorescence, primary screen (AID 1139). To be noted: fluorescence 635/667, higher = more signal.
In experiment [9] the test system is wheat germ agglutinin (Triticum aestivum), Alexa647-labelled. The experiment is described as follows: Alexa647-WGA lectin binding to printed small molecules – biochemical, small-molecule microarray, 635/667 nm fluorescence, artefact control for SMM control-protein annotation, profiling panel (AID 1140).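 Further: score merges 667 nm feature emission with signal to noise over triplicate slides.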 As to conditions: WGA-A647 binding, 635 nm fluorescence, higher = more signal.

The target in experiment [10] is Luciferin 4-monooxygenase (Photinus pyralis) (UniProt P08659). Put plainly: inhibition of purified Photinus pyralis luciferase – biochemical, luminescence, purified enzyme, 2006 set, primary screen (AID 1141).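 Further: cell-free assay with purified firefly luciferase at 100 ng per well in PBS; test concentration not given here.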 As to conditions: purified firefly luciferase, SteadyGlo luminescence, 30 min; higher = more signal, called active from +8 up or from −8 down.
For experiment [11], the system named is Wnt5a (protein binding on small-molecule microarray). Put plainly: small molecules binding Wnt5a protein – biophysical, small-molecule microarray, 635/667 nm fluorescence, primary screen (AID 1142).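 Further: fluorescence read at 667 nm with signal to noise per printed feature.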 To be noted: 635 nm fluorescence, higher = more signal.
Experiment [12] in a line: ATP-based viability of Huh7 replicon cells – cell-based, CellTiter-Glo luminescence, basal, 48 h, cytotoxicity control for HCV replication inhibitor project, primary screen (AID 1143).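 Further: Huh7 hepatoma cells carrying a hepatitis C replication reporter with no stimulus; test concentration not given here.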 As to conditions: higher = more signal, called active from +8 up or from −8 down.
Experiment [13] is described as follows: Pseudomonas biofilm growth suppression – PAO1 strain, BacTiter-Glo luminescence, LB-PBS, primary screen (AID 1144). As to conditions: P. aeruginosa PAO1 biofilm, 12 h, higher = more signal.
Experiment [14] in a line: basal CRE-LacZ reporter activity in PC12 – cell-based, unstimulated, primary screen (AID 1145). To be noted: no forskolin, luminescence, 4.5 h, higher = more signal, called active from +8 up or from −8 down.
The nature of experiment [15]: forskolin-driven CRE-LacZ activity in PC12 – cell-based, CRE-LacZ reporter, forskolin-stimulated, primary screen (AID 1146).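 Further: PC12 cells with 6xCRE LacZ reporter stimulated by forskolin 10 µM; beta-galactosidase reporter signal reflecting CREB driven transcription.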 To be noted: luminescence, 4.5 h, higher = more signal, called active from +8 up or from −8 down.
Experiment [16] concerns the target Streptavidin (Streptomyces avidinii) (UniProt P22629). Put plainly: compounds binding control protein streptavidin – biophysical, small-molecule microarray, 635/667 nm fluorescence, artefact control for SMM compound annotation, primary screen (AID 1147).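 Further: signal reflects streptavidin binding to arrayed compounds as a control protein.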 As to conditions: higher = more signal.
Experiment [17] in a line: probe aInhba binding on compound microarray – biochemical, small-molecule microarray, 635/667 nm fluorescence, primary screen (AID 1148).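 Further: score merges 667nm spot fluorescence with signal-to-noise for antibody binding to printed compounds.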 As to conditions: higher = more signal.
In experiment [18] the target is Torsin-1A (Homo sapiens) (UniProt O14656). The experiment is described as follows: TOR1A wild-type binding on microarray – cell lysate, small-molecule microarray, lysate, 635/667 nm, primary screen (AID 1149). As to conditions: COS7 hTOR1A-WT lysate, 635 nm fluorescence, higher = more signal.
For experiment [19] the target is unchanged. The experiment is described as follows: torsin A mutant lysate binding on microarrays – cell lysate, small-molecule microarray, COS7 lysate, 635/667 nm fluorescence, primary screen (AID 1150).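 Further: score pools 667 nm emission and signal to noise measuring lysate protein binding.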 As to conditions: COS7 hTOR1A mutant lysate, 635 nm fluorescence, higher = more signal.
For experiment [20], the system named is Sonic hedgehog protein (Shh). Put plainly: Sonic hedgehog microarray binding compounds – biochemical, small-molecule microarray, 635/667 nm fluorescence, primary screen (AID 1151).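 Further: Shh protein binding to compounds spotted on small-molecule microarray slides; score combines spot fluorescence intensity with signal-to-noise across triplicate slides.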 To be noted: 635 nm fluorescence, higher = more signal.

Calls of active or inactive are those of the source. Unless noted, how the calls were made is not given here.

Sequence of Streptavidin (Streptomyces avidinii) (P22629 whole entry, looked up): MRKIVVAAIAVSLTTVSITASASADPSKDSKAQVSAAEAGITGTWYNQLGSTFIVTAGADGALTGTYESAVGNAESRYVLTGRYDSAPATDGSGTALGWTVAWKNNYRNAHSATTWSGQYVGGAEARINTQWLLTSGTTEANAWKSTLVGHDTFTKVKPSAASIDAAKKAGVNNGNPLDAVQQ
Sequence of Fibroblast growth factor 2 (Homo sapiens) (P09038 whole entry, looked up): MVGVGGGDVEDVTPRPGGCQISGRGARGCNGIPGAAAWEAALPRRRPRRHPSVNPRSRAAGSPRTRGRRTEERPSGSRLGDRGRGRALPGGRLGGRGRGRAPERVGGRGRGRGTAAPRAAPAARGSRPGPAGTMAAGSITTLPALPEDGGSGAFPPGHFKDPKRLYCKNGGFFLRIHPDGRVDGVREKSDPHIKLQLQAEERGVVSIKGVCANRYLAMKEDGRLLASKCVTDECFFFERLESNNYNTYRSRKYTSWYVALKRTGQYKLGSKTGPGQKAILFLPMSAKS
Sequence of Luciferin 4-monooxygenase (Photinus pyralis) (P08659 whole entry, looked up): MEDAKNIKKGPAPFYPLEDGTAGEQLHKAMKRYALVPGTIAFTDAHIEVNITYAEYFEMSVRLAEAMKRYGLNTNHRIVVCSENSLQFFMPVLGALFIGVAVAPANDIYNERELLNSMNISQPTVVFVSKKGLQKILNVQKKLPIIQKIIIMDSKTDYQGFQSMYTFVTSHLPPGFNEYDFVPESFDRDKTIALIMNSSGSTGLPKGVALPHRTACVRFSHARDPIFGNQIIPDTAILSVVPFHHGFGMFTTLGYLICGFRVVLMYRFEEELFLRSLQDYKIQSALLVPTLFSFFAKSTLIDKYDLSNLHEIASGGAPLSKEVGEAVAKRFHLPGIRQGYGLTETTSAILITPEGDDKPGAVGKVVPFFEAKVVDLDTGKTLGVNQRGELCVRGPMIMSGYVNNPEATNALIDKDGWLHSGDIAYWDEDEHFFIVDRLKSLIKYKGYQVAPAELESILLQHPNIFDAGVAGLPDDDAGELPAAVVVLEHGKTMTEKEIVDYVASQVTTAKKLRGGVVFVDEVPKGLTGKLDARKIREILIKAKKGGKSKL
Sequence of Follistatin (Homo sapiens) (P19883 whole entry, looked up): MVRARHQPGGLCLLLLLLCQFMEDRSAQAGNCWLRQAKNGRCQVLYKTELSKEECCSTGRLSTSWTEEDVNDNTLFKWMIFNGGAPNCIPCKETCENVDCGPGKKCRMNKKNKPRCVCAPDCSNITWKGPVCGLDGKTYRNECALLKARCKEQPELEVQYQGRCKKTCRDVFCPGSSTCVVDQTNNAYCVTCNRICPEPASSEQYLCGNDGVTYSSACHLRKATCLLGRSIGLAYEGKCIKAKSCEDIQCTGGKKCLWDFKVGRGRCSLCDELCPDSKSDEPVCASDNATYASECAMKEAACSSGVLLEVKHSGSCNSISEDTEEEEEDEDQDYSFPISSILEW
Sequence of Focal adhesion kinase 1 (Homo sapiens) (Q05397 whole entry, looked up): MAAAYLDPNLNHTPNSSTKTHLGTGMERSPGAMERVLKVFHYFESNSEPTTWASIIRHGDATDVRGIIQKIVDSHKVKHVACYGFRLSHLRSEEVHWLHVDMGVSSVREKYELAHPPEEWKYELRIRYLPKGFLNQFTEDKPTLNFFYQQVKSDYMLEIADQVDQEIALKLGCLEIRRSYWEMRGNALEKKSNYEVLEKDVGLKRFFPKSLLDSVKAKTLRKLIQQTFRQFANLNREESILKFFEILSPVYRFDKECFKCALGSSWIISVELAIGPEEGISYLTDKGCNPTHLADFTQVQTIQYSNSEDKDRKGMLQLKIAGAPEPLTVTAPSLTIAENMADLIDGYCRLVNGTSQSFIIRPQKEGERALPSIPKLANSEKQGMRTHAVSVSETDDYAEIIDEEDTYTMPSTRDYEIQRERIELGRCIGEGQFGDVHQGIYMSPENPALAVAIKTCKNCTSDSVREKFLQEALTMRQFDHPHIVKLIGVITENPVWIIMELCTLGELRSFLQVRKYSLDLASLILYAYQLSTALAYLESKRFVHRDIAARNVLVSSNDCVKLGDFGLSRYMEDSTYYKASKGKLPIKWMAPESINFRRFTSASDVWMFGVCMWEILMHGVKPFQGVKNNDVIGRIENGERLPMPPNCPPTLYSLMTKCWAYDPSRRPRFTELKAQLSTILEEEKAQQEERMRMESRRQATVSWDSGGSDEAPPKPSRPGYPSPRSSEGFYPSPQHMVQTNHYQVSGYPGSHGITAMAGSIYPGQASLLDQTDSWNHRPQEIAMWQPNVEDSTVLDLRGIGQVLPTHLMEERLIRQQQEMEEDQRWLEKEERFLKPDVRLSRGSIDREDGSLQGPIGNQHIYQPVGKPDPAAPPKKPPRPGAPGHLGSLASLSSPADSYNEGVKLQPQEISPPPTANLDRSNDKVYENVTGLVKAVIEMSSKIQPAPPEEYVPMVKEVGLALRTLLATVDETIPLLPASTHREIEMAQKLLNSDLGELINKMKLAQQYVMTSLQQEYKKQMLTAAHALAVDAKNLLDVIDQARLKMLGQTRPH
Sequence of Torsin-1A (Homo sapiens) (O14656 whole entry, looked up): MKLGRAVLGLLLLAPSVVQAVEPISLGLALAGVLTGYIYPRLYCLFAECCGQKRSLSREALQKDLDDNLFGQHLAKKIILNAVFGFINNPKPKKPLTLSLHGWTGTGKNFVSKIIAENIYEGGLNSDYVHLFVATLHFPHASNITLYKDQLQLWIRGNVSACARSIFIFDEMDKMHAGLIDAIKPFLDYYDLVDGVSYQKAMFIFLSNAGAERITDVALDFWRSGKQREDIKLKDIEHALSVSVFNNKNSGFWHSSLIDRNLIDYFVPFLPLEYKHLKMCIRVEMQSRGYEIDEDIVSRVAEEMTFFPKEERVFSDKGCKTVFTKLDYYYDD

`COC(=O)[C@H](C)NC(=O)CCC1CC(OC(=O)NCCc2ccc(F)cc2)CC2(CCCC(COC(=O)NCCC(C)C)O2)O1` (stereo not given in full): the composite z-score was determined as 0.959 in [1]; 0.168 in experiment [2]; 0.0069 in [3]; 0.939 in experiment [4]; 0.577 in experiment [5]; 0.761 in [6]. In addition, the composite z-score was 0.899 in experiment [8]; 0.323 in experiment [9]; 0.255 in experiment [11]; 0.0943 in experiment [16]; 0.0047 in [17]; -0.184 in [18]. Besides, the results for the composite z-score in [19] and in experiment [20] were -0.0067 and 1.22, respectively. Also, the z-score in [7] is 2.09; in experiment [10], -0.447 (inactive); in [12], -0.872 (inactive); in experiment [13], -1.41 (inactive); in experiment [14], 0.109 (inactive); in experiment [15] it was 0.283 (inactive).
Regarding `CC(C)=CCCC(C)=CCON=C1C[C@@H](O)[C@@H](O)[C@@H]2[C@@H]3C(=O)N(Cc4ccccc4)C(=O)[C@@H]3CC[C@@H]12`, the composite z-score is 0.546 in [1]; -0.369 in experiment [2]; -0.0506 in experiment [3]; -0.266 in [4]; 1.07 in [5]; 1.44 in [6]. In addition, the composite z-score in [8] is 0.894; in [9], -0.0507; in experiment [11], 0.292; in [16], -0.0277; in experiment [17], -0.157; in experiment [18] it was 0.925. In addition, the composite z-score in [19] is 0.293; in experiment [20] it was 1.88. In addition, the z-score in experiment [7] was 0.071; in experiment [10], 1.19 (inactive); in experiment [12], 0.18 (inactive); in experiment [13], 0.603 (inactive); in experiment [14], -0.478 (inactive); in experiment [15], -0.0093 (inactive).
In the case of `CSCC[C@@H]1NC(=O)CC=C[C@@H](C)COC(=O)[C@@H](C)COC1=O`, the composite z-score in experiment [1] was -0.888; in experiment [2] it was -1.81; in experiment [3] it was -0.948; in experiment [4], -2.46; in experiment [5], 0.556; in experiment [6] it was 0.0867. Besides, the composite z-score in experiment [8] was -0.0168; in experiment [9], -1.71; in experiment [11] it was -0.0993; in experiment [16] it was -1.03; in experiment [17], -0.0736; in experiment [18] it was 2.66. Further, the composite z-score in experiment [19] is 2.1; in [20], 1.81. Moreover, the z-score is 1.31 in [7]; -0.343 (inactive) in experiment [10]; -0.184 (inactive) in [12]; 0.117 (inactive) in experiment [13]; -0.476 (inactive) in [14]; -0.846 (inactive) in experiment [15].
In the case of `C=C(C)C(=O)OCC1CN2[C@@H](CC[C@@H](C)[C@@H]2c2ccc(Br)cc2)C(=O)O1` (stereo not given in full), the composite z-score in experiment [1] was 0.0797; in experiment [2], 0.281; in [3], 1.64; in [4] it was 0.794; in [5], 0.196; in experiment [6], 0.192. Moreover, the composite z-score was 0.452 in experiment [8]; 0.0513 in experiment [9]; 0.192 in experiment [11]; 0.33 in experiment [16]; -0.0627 in experiment [17]; -0.2 in experiment [18]. Further, the composite z-score in [19] turned out to be 1.13; in experiment [20] it was 0.486. In addition, the z-score is 0.717 in [7]; -0.0906 (inactive) in experiment [10]; -0.295 (inactive) in experiment [12]; 1.34 (inactive) in [13]; 1.91 (inactive) in [14]; -0.0828 (inactive) in experiment [15].
As for `C=CC[C@@H]1C=C[C@H](ON=C(C)CCC(=O)OC[C@H]2O[C@H](c3ccccc3)C=C[C@@H]2Oc2ccc(OC)cc2)[C@@H](CO)O1`, the composite z-score was 0.14 in [1]; -0.214 in [2]; 0.261 in [3]; -1.43 in experiment [4]; -0.398 in experiment [5]; 0.121 in experiment [6]. The composite z-score was 0.443 in experiment [8]; 0.104 in experiment [9]; -0.278 in experiment [11]; -0.586 in experiment [16]; -0.128 in [17]; -0.957 in experiment [18]. For the same compound, the composite z-score in [19] was -0.587; in experiment [20] it was -0.317. In addition, the z-score in [7] was -0.217; in experiment [10], -0.506 (inactive); in experiment [12], -1.08 (inactive); in experiment [13], -0.743 (inactive); in experiment [14] it was -0.24 (inactive); in experiment [15], -0.24 (inactive).
